Screening data deposited in PubChem by Small Molecule Screening Facility, UW Madison.
Many of the other results were omitted from the sample, so hits are more common in it than they were.
RMI FANCM FP = inhibitors of human RMI core complex binding to FANCM MM2; Fluorescence polarization, RMI core complex with F-MM2 peptide; active compounds read low; FP signal (polarization) at 33 µM; 70,000 tested, 0.58% active; AID 1159607; in the data active = FP signal below about 40
The depositor's hits bear a star.

SMILES	RMI FANCM FP
NC[C@@H]1O[C@H](O[C@H]2[C@@H](O)[C@H](O[C@@H]3[C@@H](O)[C@H](N)C[C@H](N)[C@H]3OC3O[C@H](CO)[C@@H](O)[C@H](O)[C@H]3N)O[C@@H]2CO)[C@H](N)[C@@H](O)[C@@H]1O (stereo not given in full)	4*
CCOc1ccc(N=C2NC(=O)S/C2=C\C=C\c2ccccc2)cc1	66
CC1(C)C2CC[C@]3(C)C(C(=O)C=C4[C@H]5C[C@@](C)(C(=O)O)CC[C@]5(C)CC[C@]43C)[C@@]2(C)CC[C@@H]1O (stereo not given in full)	53
O=C(Cc1nc2ccccc2s1)c1ccc(O)cc1O	24*
CCCn1c(SCc2nc(-c3cccc(Cl)c3)no2)nc2cc3c(cc2c1=O)OCO3	75
CCOc1cn(C)c(C(=O)NCc2ccccc2)cc1=O	63
O=c1c2scc(-c3cccc(Cl)c3)c2ncn1Cc1cc(=O)n2ccccc2n1	16*
Cc1cccc2sc(N(CCCn3ccnc3)C(=O)c3ccco3)nc12	50
O=C(/C=C/c1ccc(Br)o1)/C=C/c1ccc(Br)o1	62
Cc1cc(=O)[nH]c(-n2nc(C)c(CCC(=O)O)c2C)n1	72
O=C(Cc1csc(SCc2ccc(Br)cc2)n1)NCc1cccs1	80
COc1cccc(N2CC(NC(=O)N3CCN(c4ccc(F)cc4)CC3)CC2=O)c1 (stereo not given)	59
COc1ccc2nc(-c3ccc(C)c(NS(=O)(=O)c4cccc(C)c4)c3)cn2n1	71
CCN1C(=O)/C(=C/c2c(C)c(C#N)c(=O)n(C)c2N2CCN(c3ccc(F)cc3)CC2)SC1=S	15*
Cc1ncc(CO)c(/C=C2\Oc3cc(O)ccc3C2=O)c1O	85
CC(C)c1ccc(NC(=O)C(=O)NCC2CCN(C3CCCC3)CC2)cc1	76
COc1ccccc1C(=O)N1C(=O)c2cccc3c(S(=O)(=O)N(C)C)ccc1c23	52
CC(C)NC(=O)c1ccc2c(=O)n(-c3ccc(F)cc3)c(SCC(=O)c3ccccc3)nc2c1	117
CC(=O)Nc1ccc(/C=C(\C#N)c2ccc([N+](=O)[O-])cc2)cc1	84
O=C(Nc1cccc(C(F)(F)F)c1)c1ccc([N+](=O)[O-])o1	52
O=C(Nc1cccc2c1C(=O)c1ccccc1C2=O)c1ccc([N+](=O)[O-])cc1	53
CCc1cc2c(=O)c(-c3nc4ccccc4[nH]3)coc2c(CN2CCCCCC2)c1O	57
Cc1ccc(N=C2CSC(=O)N2)cc1	55
O=C(CS(=O)(=O)c1ccc(Cl)cc1)Nc1ccc(F)c(F)c1F	57
CC(C)(CCl)C(=O)Nc1cc([N+](=O)[O-])ccc1O	73
SMILES	RMI FANCM FP
Cc1cc(NC(=O)C(=O)c2cn(CC(=O)N3CCOCC3)c3ccccc23)ccc1Br	55
CCN1C(=O)c2cccc3c(NC(=O)/C=C/c4ccc(Cl)cc4)ccc1c23	57
O=C(Cc1ccc(Cl)cc1)Nc1ccc(N2CCCC2=O)cc1	54
Cc1ccc(N2CC(NC(=O)c3ccc(C)c([N+](=O)[O-])c3)CC2=O)cc1C (stereo not given)	51
N=c1c2cnn(-c3ccccc3)c2ncn1/N=C\c1ccc([N+](=O)[O-])cc1	39*
COc1cc(-c2ccc(=O)n(CC(=O)Nc3ccc(F)cc3F)n2)cc(OC)c1OC	56
COc1cc(C(=O)O/N=C\c2ccccc2OC(F)(F)F)cc(OC)c1OC	50
COc1cc(NS(=O)(=O)c2ccc3ccccc3c2)ccc1N1CCCCC1=O	52
CCOc1cccc2c1Oc1[nH]c(-c3cccc(OC)c3O)nc(=S)c1C2	12*
O=C(Nc1cccc2ccccc12)NC1CC(=O)N(c2ccc3c(c2)OCCO3)C1 (stereo not given)	55
CSc1nn(CC(=O)Nc2ccc(Cl)cc2)c(N)c1-c1nc(-c2ccc3c(c2)OCO3)no1	188
CC(=O)c1cccc(NC(=O)CSc2nc3sc4c(c3c(=O)n2-c2ccccc2)CCC4)c1	80
COC(=O)c1c(NC(=O)CN2CCCCCC2)sc2c1CCCC2	73
CCOC(=O)c1c(NC(=O)c2cc(S(=O)(=O)C(C)C)c(SC)s2)sc(C)c1C	37*
O=C(Cc1csc(SCc2ccc(Cl)cc2)n1)NCc1ccccn1	54
CCOC(=O)c1[nH]c2c(c1C)C(=O)CCC2	59
Cc1ccc(NC(=O)NCCS(=O)(=O)c2c(C)n(Cc3ccccc3)c3ccccc23)cc1C	31*
N#Cc1c(N=Cc2cc(Br)cc(Br)c2O)sc2c1CCCC2	53
Cc1ccc(-c2csc(NC(=O)c3nc4ccccc4s3)n2)cc1	130
Cc1ccc2oc(C(=O)O)cc(=O)c2c1	59
COc1ccc(S(=O)(=O)Nc2ccc3c(c2)N(C(=O)c2ccccc2)CCC3)c(C)c1	71
COC(=O)c1ccc(NC(=O)Cc2csc(NC(=O)c3ccc(Cl)cc3)n2)cc1	99
CN(/N=C\c1cc(Cl)cc(Cl)c1O)c1ccc([N+](=O)[O-])cn1	44
O=C(Nc1nc(-c2ccc3c(c2)OCCO3)cs1)c1ccc2ncsc2c1	68
O=C(CSc1nnc2nnc3ccccc3n12)N1CCOCC1	17*
SMILES	RMI FANCM FP
Cc1cc(=O)[nH]c(-n2nc(C)cc2NC(=O)/C=C/c2ccc3c(c2)OCO3)n1	54
Brc1ccc2nc(NCc3ccccn3)sc2c1	69
Cc1cc(C)nc(NC(=O)c2ccc(S(=O)(=O)N3CCCCC3)cc2)n1	64
Clc1ccc(OCc2ccc(-c3csnn3)cc2)cc1	62
Cc1ccc(C)c(NC(=O)CSc2nc3c(sc(=S)n3-c3ccccc3)c(=O)[nH]2)c1	61
Cc1ccc(S(=O)(=O)Oc2cc(C)nc(-c3cccc(C)c3)n2)cc1	63
COc1cc(O)c2c(=O)c(-c3ccc(O)cc3)coc2c1	51
O=C1c2c(O)ccc([N+](=O)[O-])c2C(=O)c2c(O)ccc([N+](=O)[O-])c21	-25*
Cc1ccc(C=Nc2sc(C)c(C)c2C#N)s1	62
